Screens deposited in PubChem BioAssay by several laboratories.
Compounds with a hit are over-represented: about 4.8% of the library has one in this group of screens.
tim23-1 inh: growth inhibitors of tim23-1 mutant yeast; S. cerevisiae tim23-1 growth, BacTiter-Glo luminescence, 24 h; inhibition, % at 20 µM; 330,000 compounds, 1.3% hits;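 active means growth inhibition of the mutant yeast at or above 50%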;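 further: temperature-sensitive mutant grown at 25 °C; plate controls were DMSO-treated mutant yeast for no effect and medium wells lacking yeast for full effect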
PfHsp90 set2: reduces growth (ATP signal) of yeast expressing P. falciparum Hsp90; S. cerevisiae expressing PfHsp90, BacTiter-Glo ATP, 48 h; yeast lacking PDR1 and PDR3 efflux regulators; inhibition, % at 9.4 µM; 310,000 compounds, 0.32% hits;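 active means every replicate shows inhibition above about 80%, whatever the replicate mean, limit read from the data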;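 further: 0% = DMSO neutral controls and 100% = 20 µM radicicol positive controls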
NALP1 yeast inh: inhibitors of NALP1 inflammasome in yeast | S. cerevisiae NALP1/ASC/caspase-1 growth, X-gal OD620, 72 h | inhibition, % at 10 µM | 280,000 compounds, 0.61% hits | AID 2071; in the data active means inhibition mostly above about 24%, no sharp cut-off; inactive means mostly below about 32%
TIM10 inh: inhibits growth of TIM10 yeast strain; S. cerevisiae TIM10 strain growth, BacTiter-Glo luminescence, 24 h; inhibition, % at 10 µM; 330,000 compounds, 1.4% hits;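 active means inhibition of 40% or more at the single tested concentration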;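 further: wild-type TIM10 isogenic control strain grown at permissive 25 °C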
SKKanGAS inh: inhibitors of SKKanGAS S. pyogenes growth in kanamycin (SK-promoter or general growth effect); 300,000 compounds, 1.3% hits; inhibition, % at 7.5 µM; BacTiter-Glo, 6 h;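 active means mean replicate score, as percent of positive control median, at least 50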;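 further: strain carries kanamycin resistance gene driven by streptokinase promoter and grows in 40 µg/ml kanamycin; loss of luminescence reflects streptokinase promoter inhibition or plain growth inhibition; 0% = median of DMSO wells and 100% = positive control at its reference dose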
tim10-1 inh: inhibits growth of tim10-1 mutant yeast; S. cerevisiae tim10-1 ts strain growth, BacTiter-Glo, 24 h; inhibition, % at 20 µM; 330,000 compounds, 2.2% hits;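 active means inhibition of at least 40%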;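 further: mutant grown at 25 °C; 0% = DMSO wells with yeast and 100% = wells holding no yeast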
tim10-1 conf: tim10-1 yeast growth inhibition, confirmed; shares compounds with tim10-1 inh; S. cerevisiae tim10-1 ts strain growth, BacTiter-Glo, 24 h; inhibition, % at 20 µM; 7,400 compounds, 56% hits; AID 463213;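 active means inhibition of yeast growth at or above a set limit in either of two repeat tests at 20 µM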;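 further: tim10-1 mutant grown at permissive 25 °C to find synthetic lethal compounds; 0% = DMSO yeast wells and 100% = medium wells without yeast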
TIM10 conf: TIM10 yeast growth inhibition, confirmed; S. cerevisiae tim10 strain growth, BacTiter-Glo luminescence, 24 h; 4,600 compounds, 63% hits; inhibition, % at 10 µM; AID 463215; shares compounds with TIM10 inh;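 active means inhibition of yeast growth at or above a set limit in either of two replicates at 10 µM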;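 further: this counterscreen used the strain with wild-type TIM10; 0% = yeast with DMSO and 100% = medium wells lacking yeast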
tim23-1 conf: confirmation of tim23-1 mutant yeast growth inhibitors | shares compounds with tim23-1 inh | S. cerevisiae tim23-1 growth, BacTiter-Glo luminescence, 24 h | inhibition, % at 20 µM | 4,400 compounds, 83% hits | AID 463218;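 active means inhibition above about 39% in either of two replicate wells at 20 µM, limit read from the data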;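 further: temperature-sensitive tim23-1 mutant grown at 25 °C; 0% = DMSO wells with yeast and 100% = medium wells without yeast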
* hit, by the source's call.

For COc1cc(/C=C/C(=O)c2ccccc2O)cc(OC)c1OC the results were tim23-1 inh 62*, PfHsp90 set2 -12, NALP1 yeast inh 10, TIM10 inh 37, SKKanGAS inh -6, tim10-1 inh 53*, tim10-1 conf 43* and tim23-1 conf 55*.
COc1ccccc1NC(=S)N1CCC(C(=O)c2ccc(F)cc2)CC1 was read as tim23-1 inh -4, PfHsp90 set2 -13, NALP1 yeast inh 5, TIM10 inh -1, SKKanGAS inh 1 and tim10-1 inh -2.
Screening Cc1cc(C)c2sc(NC(=O)C3CC3)nc2c1 returned tim23-1 inh 61*, PfHsp90 set2 22, NALP1 yeast inh 11, TIM10 inh 42*, SKKanGAS inh 0, tim10-1 inh 47*, tim10-1 conf 32*, TIM10 conf 34* and tim23-1 conf 65*.
Screening O=C(O)C1CC=CCC1C(=O)N1CCN(c2nc(-c3ccccc3)c3ccccc3n2)CC1 (stereo unspecified) returned tim23-1 inh 6, PfHsp90 set2 -57, NALP1 yeast inh 5, TIM10 inh 6, SKKanGAS inh 7 and tim10-1 inh 15.
`COc1ccc(-n2nc(C(=O)NCC(=O)NCCC3=CCCCC3)c3ccccc3c2=O)cc1` gave tim23-1 inh 38, PfHsp90 set2 4, NALP1 yeast inh 24, TIM10 inh 7, SKKanGAS inh 2 and tim10-1 inh 32.
For Cc1ccc(C(=O)O/N=C(\N)Cc2cccs2)cc1[N+](=O)[O-] the results were tim23-1 inh 88*, PfHsp90 set2 -26, NALP1 yeast inh 13, TIM10 inh 83*, SKKanGAS inh -5, tim10-1 inh 43*, tim10-1 conf 67*, TIM10 conf 85* and tim23-1 conf 83*.
`Cc1ccc(C)c(NC(=S)NNc2ccc(F)cc2F)c1` gave tim23-1 inh 58*, PfHsp90 set2 -7, NALP1 yeast inh -4, TIM10 inh 13, SKKanGAS inh 8, tim10-1 inh 47*, tim10-1 conf 42* and tim23-1 conf 57*.
Screening Cc1ccc(/C=N/NC(=O)NC2CCCCC2)o1 returned tim23-1 inh 14, PfHsp90 set2 9, NALP1 yeast inh -6, TIM10 inh 25, SKKanGAS inh -1 and tim10-1 inh 14.
NNc1nc(-c2ccccc2)cc(-c2ccc(Br)cc2)n1 was read as tim23-1 inh 55*, PfHsp90 set2 16, NALP1 yeast inh -2, TIM10 inh 39, SKKanGAS inh 46, tim10-1 inh 55*, tim10-1 conf 50* and tim23-1 conf 58*.
O=S1(=O)N[C@@H](CC2CCCCC2)COc2cc(Br)ccc21 was read as tim23-1 inh 39, PfHsp90 set2 43, TIM10 inh -2 and tim10-1 inh 13.
Screening CC1CCCCC1NC(=O)/C(C#N)=C/c1ccc(OCC(N)=O)cc1 (stereo unspecified) returned tim23-1 inh 55*, PfHsp90 set2 25, NALP1 yeast inh 20, TIM10 inh 45*, SKKanGAS inh -5, tim10-1 inh 48*, tim10-1 conf 33*, TIM10 conf 16 and tim23-1 conf 50*.
Screening CC1(c2ccc3c(c2)OCO3)NC(=O)N(CC(=O)NCCC2=CCCCC2)C1=O (stereo unspecified) returned tim23-1 inh 1, PfHsp90 set2 -13, NALP1 yeast inh 6, TIM10 inh 5, SKKanGAS inh 2 and tim10-1 inh 14.
`COc1ccc(O)c(/C=N/NC(=S)NCCc2ccccc2)c1` gave tim23-1 inh 10, PfHsp90 set2 -88, NALP1 yeast inh 10, TIM10 inh 23, SKKanGAS inh 1 and tim10-1 inh 27.
`COc1ccc(/C(N)=N/OC(=O)/C=C/c2ccccc2)cc1` gave tim23-1 inh 80*, PfHsp90 set2 17, NALP1 yeast inh -15, TIM10 inh 61*, SKKanGAS inh 7, tim10-1 inh 62*, tim10-1 conf 41*, TIM10 conf 68* and tim23-1 conf 72*.
O=C(Nc1ccccc1)c1ccccc1O was read as tim23-1 inh 49, PfHsp90 set2 3, NALP1 yeast inh -1, TIM10 inh -1, SKKanGAS inh 7 and tim10-1 inh -22.
Screening Cc1cc(Cl)ccc1OCCCC(=O)N1CCCCC1 returned tim23-1 inh 34, PfHsp90 set2 20, NALP1 yeast inh -24, TIM10 inh 20, SKKanGAS inh 2 and tim10-1 inh 24.
Oc1ccc2ccccc2c1/C=N/c1nc2c(s1)CCCC2 was read as tim23-1 inh 33, PfHsp90 set2 20, NALP1 yeast inh -10, TIM10 inh 13, SKKanGAS inh -3 and tim10-1 inh 15.
COCCCNC(=O)c1ccc2c(c1)OCO2 was read as tim23-1 inh -11, PfHsp90 set2 -20, NALP1 yeast inh 12, TIM10 inh 10, SKKanGAS inh -2 and tim10-1 inh 4.
For O=C(CCc1nc2ccccc2c(=O)[nH]1)Nc1cc(C(F)(F)F)ccc1N1CCOCC1 the results were tim23-1 inh -11, PfHsp90 set2 15, TIM10 inh -5, SKKanGAS inh -12 and tim10-1 inh -11.
Cc1c(NC(=S)N/N=C/c2cccc(O)c2)c(=O)n(-c2ccccc2)n1C was read as tim23-1 inh -6, PfHsp90 set2 -4, NALP1 yeast inh -12, TIM10 inh 1, SKKanGAS inh 2 and tim10-1 inh -3.
Screening COc1cc2c(cc1OC)CN(C(=O)c1ccc(OC)c([N+](=O)[O-])c1)CC2 returned tim23-1 inh -6, PfHsp90 set2 -41, NALP1 yeast inh 0, TIM10 inh -6, SKKanGAS inh -5 and tim10-1 inh -24.
O=c1[nH]c(=S)[nH]cc1Oc1ccc(Cl)cc1Cl was read as tim23-1 inh -2, PfHsp90 set2 -14, NALP1 yeast inh -2, TIM10 inh -14, SKKanGAS inh -7 and tim10-1 inh 7.
For Cc1cc2ccccc2cc1C(=O)c1ccccc1 the results were PfHsp90 set2 -8.
Oc1ccc(Oc2ccc3c(C(F)(F)F)cc(C(F)(F)F)nc3n2)cc1 was read as tim23-1 inh 56*, PfHsp90 set2 -2, NALP1 yeast inh -4, TIM10 inh 43*, SKKanGAS inh -2, tim10-1 inh 40*, tim10-1 conf 25, TIM10 conf 13 and tim23-1 conf 49*.
`N#C/C(=C\c1ccc(Cl)c([N+](=O)[O-])c1)c1ccccn1` gave tim23-1 inh 60*, PfHsp90 set2 -24, NALP1 yeast inh 19, TIM10 inh 64*, SKKanGAS inh -2, tim10-1 inh 54*, tim10-1 conf 66*, TIM10 conf 73* and tim23-1 conf 69*.
